Over roughly 3,600 compounds, “viability index relative to DMSO control” has its median near 0.81; the lowest 2% begin near 0.13. Shown is part of a subset that was picked to be rich in the lowest values.
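Further: Saponin-lysis sexual stage assay in serum-free medium: MitoTracker Red CMXRos staining plus saponin, high-content imaging, particle count per well divided by plate mean of DMSO wells.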

In this experiment the test system is Plasmodium falciparum NF54 stage V gametocytes. Put plainly: viability index relative to DMSO control (fraction); higher = less gametocyte killing. The note with it: 1.25 µM, incubation time: 72 h.
`CC1=C(C(=O)OC2CCCCC2)C(c2ccc(F)c(F)c2)C2=C(CCCC2=O)N1` (centres undefined) had a viability index of 0.855.
`OC(COc1ccc(OCC(O)CN2CCN(C3c4ccccc4-c4ccccc43)CC2)cc1)CN1CCN(C2c3ccccc3-c3ccccc32)CC1` (centres undefined) showed a viability index of 0.754.
With `CCC(=O)NC(c1cccc([N+](=O)[O-])c1)c1ccc2cccnc2c1O` (centres undefined) the figure was 1.12.
Next, `NC1=NC(c2ccccc2)N(c2ccccc2)C(N)=N1` (centres undefined): 1.12; `CC1CCc2c(sc(NC(=O)c3ccccc3F)c2C(=O)NCc2ccccc2)C1` (centres undefined): 1.42; `c1ccc(Nc2nc(-c3ccccn3)cs2)nc1`: 0.0653.
With `O=C(Nc1ccc(-c2nnc(-c3ccc(NC(=O)c4ccccc4[N+](=O)[O-])cc3)o2)cc1)c1ccccc1[N+](=O)[O-]` the figure was 0.756; with `O=[N+]([O-])c1ccc(Nc2nc(NN=Cc3ccccc3I)nc(Nc3ccccc3)n2)cc1`, 0.985.
`CC(=O)N(C1=C(N(C)C)C(=O)c2ccccc2C1=O)c1ccc(Cl)cc1` yielded a viability index of 0.208.
Next, `CCOc1ccc(Nc2cc(=O)oc3ccccc23)cc1`: 0.618; `Cc1cccc(CCNc2cc(C)nc3ncnn23)c1`: 0.982; `O=C(c1ccccc1)N1CCc2nc(Cc3ccc(F)cc3Cl)sc2C1`: 0.708.
In the case of `OC1CCCCC1C1(NC(=S)Nc2ccccc2)CCCCC1` (centres undefined), the viability index turned out to be 1.08.
Next, `COc1ccc2[nH]c(SCC(=O)Nc3cccc(NC(=O)CSc4nc5cc(OC)ccc5[nH]4)n3)nc2c1`: 0.353; `O=C(Nc1ccc2oc(-c3cccc4ccccc34)nc2c1)c1ccc([N+](=O)[O-])o1`: 0.0679.
Take `O=C1CN(C(=O)CCC2CCCC2)C(c2ccc(F)cc2)c2cc(Cl)ccc2N1` (centres undefined): the viability index was determined as 0.751.
Turning to `O=C1C=C(Nc2cccc(C(F)(F)F)c2)C(=O)c2ccccc21`, the viability index is 0.0673.
With `Cc1ccc(Nc2nc(-c3ccccn3)cs2)cc1` the figure was 0.127.
Next, `CC(C)CN1C(=O)c2ccccc2C(C(=O)Nc2cccc(Cl)c2)C1c1cccs1` (centres undefined): 0.209; `Cc1c(Cl)cccc1NCC(=O)NN=C1CCCC1`: 0.779.
With `O=C(CCCCCN1C(=O)c2cccc3cccc(c23)C1=O)NO` the figure was 0.853; with `COc1ccc(-c2nc(NC(=O)CS(=O)(=O)c3ccccc3)sc2C)cc1`, 1.02.
As for `O=C1CC(c2cccc([N+](=O)[O-])c2)c2cc3c(cc2N1)OCO3` (centres undefined), the viability index was found to be 0.839.
Next, `Cc1cc(Nc2cccc([N+](=O)[O-])c2)nc2cc(O)ccc12`: 0.819.

Source of the values: the supplement of paper PMC4723716.
